A selection: hits, their analogues and other compounds. The true share with any hit is near 3.5%.
MITF primary – MITF inhibitors, primary screen, biochemical, AlphaScreen, human; Microphthalmia-associated transcription factor (Homo sapiens), O75030; AlphaScreen MITF homodimerization, bead proximity signal; inhibition, % at 2.6 µM; 0.91% of 650,000 active; in the data active = inhibition above about 50%
GPR151 activ – activators of human GPR151, primary screen, cell-based, PathHunter beta-arrestin, luminescence | 1% of 650,000 active | activation, % at 11.2 µM | PathHunter beta-arrestin GPR151 cells | G-protein coupled receptor 151 (Homo sapiens), Q8TDV0; in the data active = activation above about 4.9%
Target sequence (Q8TDV0 whole entry, looked up): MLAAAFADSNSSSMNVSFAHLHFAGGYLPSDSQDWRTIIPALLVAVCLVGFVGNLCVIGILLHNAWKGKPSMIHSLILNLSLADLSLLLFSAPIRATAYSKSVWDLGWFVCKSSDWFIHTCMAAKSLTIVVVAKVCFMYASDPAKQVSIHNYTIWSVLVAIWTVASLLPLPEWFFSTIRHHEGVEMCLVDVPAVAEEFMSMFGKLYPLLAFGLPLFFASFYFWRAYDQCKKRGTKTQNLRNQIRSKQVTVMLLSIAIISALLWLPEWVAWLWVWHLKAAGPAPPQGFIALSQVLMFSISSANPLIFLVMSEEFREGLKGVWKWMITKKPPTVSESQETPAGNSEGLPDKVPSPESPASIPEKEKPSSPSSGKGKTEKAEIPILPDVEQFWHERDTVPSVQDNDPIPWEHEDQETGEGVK
TEAD-YAP inh – TEAD-YAP interaction inhibition, primary screen, TEAD-YAP interaction inhibitor project, luminescence, HEK-TIYL cells | 1.4% of 640,000 active | inhibition, % at 9.12 µM | TEAD-Gal4/YAP UAS-luciferase luminescence | AID 1259422, 2018; in the data active = inhibition above about 32%
FBW7 act – FBW7 E3 ligase activators, primary screen, biochemical, AlphaScreen, human. F-box/WD repeat-containing protein 7 (Homo sapiens), Q969H0. AlphaScreen FBW7–phospho-cyclin E peptide binding, activator screen. normalized activity (activation), % at 26.1 µM. 0.13% of 650,000 active; in the data active = normalized activity above about 1.9%;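 note: purified mutant Fbw7 with reduced substrate affinity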
Hits are given with their value; n = inactive.

SMILES	MITF primary	GPR151 activ	TEAD-YAP inh	FBW7 act
O=C(N/N=C/c1ccc(O)c(O)c1)c1cc(O)cc(O)c1	n	n	n	n
CCOc1ccc(C2C(C(=O)OCCSCC)=C(C)NC3=C2C(=O)C(C(=O)OC)C(C)C3)cc1 (stereo unspecified)	n	n	n	n
CN(C)CCN1CCN(c2ccnc3cc4ccccc4cc23)CC1	n	n	44	n
O=C(CNS(=O)(=O)c1ccc(Cl)cc1)Nc1cccc([N+](=O)[O-])c1	n	n	n	n
Cc1cc(C=C2C(=O)NC(=S)NC2=O)c(C)n1-c1cccc(C(=O)O)c1	78	n	n	n
O=C(Cn1ccc(=NCc2ccccc2)cc1)c1ccc(Cl)cc1	n	n	n	n
CN(C)c1ccc(CN2CCC(C(N)=O)CC2)cc1	76	n	n	n
N#CCN1C(C(=O)c2ccccc2)=C(OC(=O)c2ccccc2)c2ccccc2S1(=O)=O	n	n	n	n
CCOc1cc(/C=C2/SC(=Nc3ccccc3)NC2=O)ccc1O	n	n	52.4	n
CCCC(=O)Nc1ccc(NC(=O)COc2ccc(CC)cc2)cc1	n	n	n	n
CC(=O)Oc1ccc(C2Nc3c(C(=O)O)ccc([N+](=O)[O-])c3C3C=CCC32)cc1 (stereo unspecified)	n	n	n	n
NS(=O)(=O)c1ccc(Nc2nccc(-c3ccccc3)n2)cc1	n	n	n	n
O=[N+]([O-])c1ccc(C=Nc2ccc(N=Cc3ccc([N+](=O)[O-])o3)cc2)o1	n	n	n	n
Nc1nc2c3cc4c(nc3sc2c2ccccc12)CCC4	n	n	34	n
CCn1c(-c2ccc(Cl)cc2)csc1=Nc1cc(OC)c(Cl)cc1OC	n	n	35	n
Cc1ccc(S(=O)(=O)Nc2nc3ccccc3nc2Nc2cccc(N(C)C)c2)cc1	n	n	35	n
c1ccc(-c2nc(NC3CC3)cc(-c3ccncc3)n2)nc1	n	n	n	n
Cc1ccc(C)c(CSc2nc3ccsc3c(=O)n2CCCCC(=O)O)c1	n	n	57	n
CCOC(=O)c1ccccc1NC(=O)n1ncc2cc(Cl)ccc21	n	n	n	n
COc1ccc(-c2nc(NC3CC3)c3ncn(-c4ccsc4)c3n2)cc1	n	n	50	n
Cc1nc(SCC(=O)Nc2ccc(N(C)C)cc2)c2oc3ccccc3c2n1	n	n	n	n
COc1cc(SC)ccc1C(=O)N1CCN(c2ccccc2OC)CC1	n	n	56	n
O=C(CCl)Nc1c(C(O)(C(F)(F)F)C(F)(F)F)ccc2ccccc12	n	n	n	n
CC(=O)NS(=O)(=O)c1ccc(NC(=O)c2ncoc2-c2ccc(Cl)cc2)cc1	n	n	n	n
Oc1ccc(/C=N/NC(=S)NCCN2CCOCC2)c(O)c1	94	n	n	n
SMILES	MITF primary	GPR151 activ	TEAD-YAP inh	FBW7 act
C=CCNC(=O)/C(C#N)=C/c1c(Oc2ccccc2C)nc2ccccn2c1=O	n	n	32.1	n
COc1ccc([N+](=O)[O-])cc1NC(=O)COc1ccc(Br)cc1C	n	n	84	n
NS(=O)(=O)c1ccc(CCNC(=O)c2cc3c(Cl)nc4ccccc4c3s2)cc1	n	n	n	n
CCCCc1ccc(-c2nc(Nc3ccc(OCc4ccccc4)cc3)c3ccccc3n2)cc1	n	n	35	n
CCC1C(=O)NCCN1Cc1ccc2c(c1)CN(Cc1c(C)nc3sccn13)CCO2 (stereo unspecified)	n	n	35	n
CC(C)n1cnc2c(NCCO)nc(NCc3cccnc3)nc21	n	n	n	n
COc1ccc(Cc2cnc(NC(=O)/C=C/c3ccco3)s2)cc1	n	n	64	n
C=CCNC(=O)/C(=C\c1ccco1)NC(=O)c1ccccc1Br	n	n	n	n
O=C(O)c1cc(NS(=O)(=O)c2ccc(Cl)c(C(=O)O)c2)ccc1O	81.5	n	n	n
CCCN1CCc2nc(NC(=O)c3sc4ccccc4c3Cl)sc2C1	n	n	34	n
CC(C)c1ccc(N(CC(=O)N(C)C)S(=O)(=O)c2ccccc2)cc1	n	n	n	n
O=[N+]([O-])CC(c1ccccc1)c1c[nH]c2ccccc12 (stereo unspecified)	n	n	46	n
O=C1NC(=S)S/C1=C/c1cc(Br)c(Br)o1	51	n	n	n

High-throughput results deposited in PubChem BioAssay by The Scripps Research Institute Molecular Screening Center.
